Reference: the supplement of paper PMC13392028

Test system: PvIESI-1 RRM domain (Plasmodium vivax PVP01_0939900 aa 896-1203, GST fusion)
Test: RBNS R-value (6-mer enrichment in protein-bound RNA vs input library) (ratio); higher = stronger binding preference; the methods of the paper give 50 / 100 / 500 nM protein instead
Procedure: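 RNA Bind-n-Seq: recombinant GST-tagged IESI-1 RRM domain was incubated at room temperature with a random 40-nt in vitro transcribed RNA library at 250, 500 or 1000 nM protein. Bound RNA was pulled down on glutathione beads and sequenced. R-value is the enrichment of each 6-mer in the bound RNA relative to the input library. Each 6-mer sits inside the random 40-mer context, not as an isolated oligo. Values are replicate 1 only.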

Sequence	RBNS R-value (protein concentration: 250 nM)	RBNS R-value (protein concentration: 500 nM)	RBNS R-value (protein concentration: 1000 nM)
UGAUGG	3.91	4.11	3.78
CCUUGA	1.7	1.88	1.91
UGAUGU	4.24	4.51	4.13
GAUUUU	2.5	2.64	2.47
UUGAUA	2.87	3.36	3.32
GAUUUC	2.32	2.49	2.38
CUUGAU	3.23	3.65	3.49
CUGAUU	3.89	4.11	3.75
UGAUUA	3.86	4.25	4.11
UGAUAA	2.82	3.29	3.43
CUGAUA	2.42	2.81	2.81
UGAUUC	3.85	4.13	3.89
UGUGAU	2.53	2.8	2.72
GUGAUA	2.04	2.34	2.47
